Assay outcomes: PubChem BioAssay, National Center for Advancing Translational Sciences (NCATS)
Most compounds without a hit are left out; they make up all but 13% or so of the library.
Pf growth 96h: P. falciparum growth inhibition at 96 hours; Potency, µM (highest dose often 28.7 µM), for inactives: at the top dose activity change, negative = inhibition, actives largely listed as inhibitors; P. falciparum luciferase reporter growth, 96 h; actives 6.9% (n = 320,000); also: potency is read from the fitted curve at half-maximal effect
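Erythrocytes infected with luciferase-expressing P. falciparum were dispensed at 2% hematocrit and 0.05% parasitemia (final), then incubated with compounds 96 hours at 37 C in 5% CO2. Luminescence after detection reagent addition reported growth.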
HCMV inh: blocks human cytomegalovirus replication; HFF cells, HCMV-luciferase reporter, 72 h; hits give low values; activity change, negative = inhibition, % at 57.5 µM; actives 4.5% (n = 410,000); AID 1259415; in the data active = activity change below about -60%; inconclusive = no clear call, values can overlap the other calls; inactive = above about -39%
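Steps: HFFs plated, 16 h 37C; compounds added; HCMV-luciferase added to MOI 1 PFU/cell; 72 h 37C; OneGlo reagent, 5 min room temperature; luminescence read, normalized to controls.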
Pf growth 48h: inhibits P. falciparum growth in the first generation, 48 h | P. falciparum luciferase growth in erythrocytes, 48 h | Potency, µM (titrated, usually from 28.7 µM), inactives show at the top dose activity change, negative = inhibition, most hits filed as inhibitors | actives 5.9% (n = 310,000); also: potency is read from the fitted curve at half-maximal effect
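Luciferase-expressing parasites in RBCs, 2% Hct / 0.1% parasitemia final; RPMI 1640 + 0.5% Albumax; 37 C, 5% CO2, one generation; luminescence read-out, lower signal = inhibition.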
HCV inh: inhibitors of hepatitis C virus infection | Huh7.5.1 HCVcc-Cre infection, luciferase reporter, 44 h | Potency, µM (titrated, usually from 41.8 µM), without a hit: at the highest dose activity change, negative = inhibition, most hits filed as inhibitors | actives 3.4% (n = 340,000) | AID 651820; also: potency is read from the fitted curve at half-maximal effect
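Seed cells (1,000/well) for 4 h; treat with compound and infect with HCVcc-Cre, moi about 0.5. Incubate 44 h, then detect luciferase activity.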
Numbers without * were called inactive; ! = repeats disagree. Unless noted, calls follow the shape of the dose curve; as a rule, active = well fitted inhibition curve with a large enough effect; inconclusive = small, poorly fitted or top-dose-only effect, or another doubt; inactive = no such curve, though single readings can be large or run the other way. % is scaled to controls: 0 for no effect and ±100 for the full control effect.

How did COc1ccc(NC(=O)C#Cc2ccccc2)cc1OC do in these assays?
Pf growth 96h: 8%; HCMV inh: -88*; Pf growth 48h: inconclusive; HCV inh: inconclusive

Results for C[C@@H]1NC(=O)[C@H](CCCN=C(N)N)NC(=O)c2cc([N+](=O)[O-])cc(I)c2NCCC[C@@H](C(N)=O)NC1=O ?
Pf growth 96h: 0%; HCMV inh: -5; Pf growth 48h: 24%; HCV inh: 7.9µM*

Results for Cc1cc(N/N=C/c2ccc(O)cc2O)nc(-n2nc(C)cc2C)n1 ?
Pf growth 96h: inconclusive; HCMV inh: inconclusive; Pf growth 48h: 1.9µM*; HCV inh: inconclusive

How did Cc1cccc(-c2nc3scc(CCNS(=O)(=O)c4ccc(F)c(C(F)(F)F)c4)n3n2)c1 do in these assays?
HCMV inh: -5

What do the screens show for `Cc1ccc(CN(Cc2cccn2-c2nnc(N3CCCC3=O)s2)C(=O)Nc2ccc(F)cc2)cc1`?
HCMV inh: -30

What do the screens show for `COc1ccc(OC)c(-c2oc3ccccc3c(=O)c2O)c1`?
Pf growth 96h: inconclusive; HCMV inh: -29; Pf growth 48h: inconclusive; HCV inh: -29%

Results for CCc1ccc(NC(=O)Cn2c(=O)n(Cc3nc(-c4ccccc4)no3)c(=O)c3cc4c(cc32)OCO4)cc1 ?
HCMV inh: -19

What do the screens show for `CCn1nc(C(=O)OCc2c(C)noc2C)c2ccccc2c1=O`?
Pf growth 96h: 1%; HCMV inh: -23; Pf growth 48h: -5%; HCV inh: 43%

What do the screens show for `Cc1ccc2c(c1)c(=O)c(S(=O)(=O)c1ccc(F)cc1)cn2CC(=O)Nc1ccc2c(c1)OCO2`?
HCMV inh: -10

What do the screens show for `Cc1ccc(Cl)cc1NC(=O)COC(=O)CC(C)(C)CC1=NS(=O)(=O)c2ccccc2N1`?
HCMV inh: 17

Results for Nc1c(S(=O)(=O)c2cccs2)c2nc3ccccc3nc2n1Cc1ccc2c(c1)OCO2 ?
Pf growth 48h: 15µM*; HCV inh: inconclusive

Results for CC(Oc1ccc2c(c1)c1ccnc3c4ccccc4c(=O)n2c13)C(=O)NCCN1CCOCC1 (configuration not stated) ?
Pf growth 96h: 4.1µM*; HCMV inh: -90*; Pf growth 48h: 4.7µM*; HCV inh: 11µM*

What do the screens show for `CCCN(c1ccccc1CC)S(=O)(=O)c1ccc2c(c1)CC(C)N2C(=O)C1CC1` (configuration not stated)?
HCMV inh: -93*

Results for NNc1nnc2c3cc(F)ccc3n(CCc3ccccc3)c2n1 ?
Pf growth 96h: inconclusive; HCMV inh: -94*; Pf growth 48h: inconclusive; HCV inh: inconclusive

Results for O=C(Nc1cccc(-c2cccc(Cl)c2)c1)C1CCN(Cc2ccccn2)CC1 ?
Pf growth 96h: 5%; HCMV inh: -74*; Pf growth 48h: inconclusive; HCV inh: 10µM*

How did CCN(CC)S(=O)(=O)c1ccc(N2CCOCC2)c(NC(=O)COc2ccccc2C#N)c1 do in these assays?
Pf growth 96h: inconclusive; HCMV inh: 8; Pf growth 48h: 12µM*; HCV inh: -13%

How did Cc1ccc(C(=O)c2c3ccccc3[n+]([O-])n2CCC(=O)O)cc1 do in these assays?
Pf growth 96h: 114%; HCMV inh: -6; Pf growth 48h: 39%; HCV inh: 13%

What do the screens show for `CCc1ccc(NC(=O)c2sc3nc(C)c(Cl)c(C)c3c2NC(=O)c2ccccc2OC)cc1`?
HCMV inh: -10

Results for Cc1ccc(S(=O)(=O)NC2CCCC2)cc1C ?
Pf growth 96h: 0%; HCMV inh: -14; HCV inh: 26%

What do the screens show for `CC(=O)Nc1cc(C(=O)N2CCC3(CC2)OCCO3)ccc1S(=O)(=O)c1ccc(C)cc1`?
Pf growth 96h: 18%; HCMV inh: 9; Pf growth 48h: 14%; HCV inh: 11%

How did COc1cccc(CNC(=O)CCCn2nc(C)c3c(C)n(-c4ccc(C)cc4)nc3c2=O)c1OC do in these assays?
Pf growth 96h: inconclusive; HCMV inh: inconclusive; Pf growth 48h: inconclusive; HCV inh: 13µM*

How did CC(C)Cn1cc(C(=O)NCc2cccs2)c2c3ccccc3n(C)c2c1=O do in these assays?
Pf growth 96h: 8.3µM*; HCMV inh: -18; Pf growth 48h: inconclusive; HCV inh: -3%

How did CCCC(=O)NC(c1ccc(OC)c(OC)c1)c1cc(Cl)c2cccnc2c1O (configuration not stated) do in these assays?
Pf growth 96h: inconclusive; HCMV inh: -99*; Pf growth 48h: 9.3µM*; HCV inh: -26%

How did Nc1c(C(=O)OC2CCCCC2)c2nc3ccccc3nc2n1CC1CCCO1 (configuration not stated) do in these assays?
Pf growth 96h: 13µM*; HCMV inh: -12; Pf growth 48h: inconclusive; HCV inh: 10µM*

What do the screens show for `CCOc1ccc(CCNC(=O)c2cc3c(=O)[nH]c4ccc(C)cc4c3s2)cc1OCC`?
HCMV inh: -2

How did CN(C(=O)Nc1cccc(C(F)(F)F)c1)C1CCCCC1 do in these assays?
Pf growth 96h: 45%; HCMV inh: -63*; Pf growth 48h: 20%; HCV inh: 1%

What do the screens show for `Cc1ccc2nsnc2c1S(=O)(=O)N1CCN(Cc2ccc3c(c2)OCO3)CC1`?
HCMV inh: -29; Pf growth 48h: -9%; HCV inh: 22µM*!

How did COc1cc2c(cc1NC(=O)COc1ccc(Br)cc1)oc1ccccc12 do in these assays?
HCMV inh: 12

What do the screens show for `CCOc1cccc(C2c3c(oc4cc(C)c(C)cc4c3=O)C(=O)N2c2nc(C)c(C)s2)c1` (configuration not stated)?
HCMV inh: 5

How did COc1ccccc1CNc1cc(C)nc2nc(-c3ccc(C)cc3)nn12 do in these assays?
HCMV inh: 17

How did Cc1cc(C)cc(N(CC(=O)Nc2ccccc2-c2ccccc2)S(=O)(=O)c2ccccc2)c1 do in these assays?
Pf growth 96h: inconclusive; HCMV inh: -22; Pf growth 48h: 2%; HCV inh: 14%

What do the screens show for `O=[N+]([O-])c1cccc(/C=N/Nc2nc(C(Cl)(Cl)Cl)nc3ccccc23)c1`?
Pf growth 96h: inconclusive; HCMV inh: 23; Pf growth 48h: 1µM*; HCV inh: inconclusive

What do the screens show for `COC(=O)c1ccc(NC(=O)CN(c2cccc(C(F)(F)F)c2)S(C)(=O)=O)cc1`?
HCMV inh: -3

Results for COc1ccc(N2c3ccccc3CN(Cc3ccccc3)[C@@H](C)[C@H]2Cc2cccnc2)cc1 ?
HCMV inh: -38

Results for COC(=O)CCCCCn1c(-c2ccccc2)cn2c3c(=O)n(C)c(=O)n(C)c3nc12 ?
HCMV inh: -23
